# Screens deposited in PubChem BioAssay by National Center for Advancing Translational Sciences (NCATS).
# In the library only some 2.3% were active in any assay of this set; here they are far more common.
# POLI inh: DNA polymerase iota (human) inhibition | Pol iota fluorescent replication assay, 10 min | Potency, µM (doses to about 115 µM), for inactives: at the top dose activity, negative = inhibition, actives largely listed as inhibitors | AID 588590 | 1% of 390,000 active | Q9UNA4
#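 Fluorescent replication assay read twice, at 0 min and 10 min after adding 50 nM (final) substrate. Enzyme (10 nM) and compounds were first incubated 15 min at room temperature; enzyme-free buffer wells were negative controls.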
# POLB inh: inhibitors of human DNA polymerase beta; P06746; 1.3% of 340,000 active; Pol beta primer extension/strand displacement, fluorescence kinetic; Potency, µM (highest dose often 114 µM), without a hit: top-dose activity change, negative = inhibition, actives largely listed as inhibitors; AID 485314; also: % is scaled to controls: 0 for no effect and ±100 for the full control effect
#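 Homogeneous kinetic assay of primer extension and strand displacement by 10 nM Pol beta, preincubated 15 min at room temperature with compound before 50 nM substrate (final) was added. Read at 0 and 10 min; four-parameter Hill fit.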
# WRN helicase inh: WRN helicase (human) inhibition; WRN helicase unwinding, fluorescent forked duplex, kinetic; Potency, µM (titrated, usually from 114 µM), inactives show top-dose activity change, negative = inhibition, hits mostly inhibitors; 0.46% of 360,000 active; also: % is scaled to controls: 0 for no effect and ±100 for the full control effect; nearly all actives have a fitted effect of over 55% in size
#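 Kinetic red-fluorescence monitoring (525/598 nm) tracks WRN helicase activity after 100 nM fluorophore-quencher forked duplex and 2 mM ATP are added to 20 nM enzyme pretreated 15 min at room temperature with compound.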
# POLH inh: DNA polymerase eta (human) inhibition; recombinant Pol eta, fluorescent DNA replication assay; AID 588591; Q9Y253; Potency, µM (highest dose often 114 µM), for the others: top-dose activity change, negative = inhibition, hits mostly inhibitors; 1.2% of 390,000 active; also: % is scaled to controls: 0 for no effect and ±100 for the full control effect
#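 Fluorescent replication assay: 50 nM final substrate added after a 15 min room-temperature compound preincubation with 10 nM enzyme. Signal taken at 0 min and again at 10 min.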
# Pol kappa inh: DNA polymerase kappa (human) inhibition; Potency, µM (titrated, usually from 107 µM), for the others: at the highest dose activity, negative = inhibition, most hits filed as inhibitors; 0.53% of 400,000 active; purified Pol kappa, fluorescent DNA synthesis assay, 10 min; Q9UBT6; also: % is scaled to controls: 0 for no effect and ±100 for the full control effect
# Target sequence (Q9UBT6 whole entry, looked up): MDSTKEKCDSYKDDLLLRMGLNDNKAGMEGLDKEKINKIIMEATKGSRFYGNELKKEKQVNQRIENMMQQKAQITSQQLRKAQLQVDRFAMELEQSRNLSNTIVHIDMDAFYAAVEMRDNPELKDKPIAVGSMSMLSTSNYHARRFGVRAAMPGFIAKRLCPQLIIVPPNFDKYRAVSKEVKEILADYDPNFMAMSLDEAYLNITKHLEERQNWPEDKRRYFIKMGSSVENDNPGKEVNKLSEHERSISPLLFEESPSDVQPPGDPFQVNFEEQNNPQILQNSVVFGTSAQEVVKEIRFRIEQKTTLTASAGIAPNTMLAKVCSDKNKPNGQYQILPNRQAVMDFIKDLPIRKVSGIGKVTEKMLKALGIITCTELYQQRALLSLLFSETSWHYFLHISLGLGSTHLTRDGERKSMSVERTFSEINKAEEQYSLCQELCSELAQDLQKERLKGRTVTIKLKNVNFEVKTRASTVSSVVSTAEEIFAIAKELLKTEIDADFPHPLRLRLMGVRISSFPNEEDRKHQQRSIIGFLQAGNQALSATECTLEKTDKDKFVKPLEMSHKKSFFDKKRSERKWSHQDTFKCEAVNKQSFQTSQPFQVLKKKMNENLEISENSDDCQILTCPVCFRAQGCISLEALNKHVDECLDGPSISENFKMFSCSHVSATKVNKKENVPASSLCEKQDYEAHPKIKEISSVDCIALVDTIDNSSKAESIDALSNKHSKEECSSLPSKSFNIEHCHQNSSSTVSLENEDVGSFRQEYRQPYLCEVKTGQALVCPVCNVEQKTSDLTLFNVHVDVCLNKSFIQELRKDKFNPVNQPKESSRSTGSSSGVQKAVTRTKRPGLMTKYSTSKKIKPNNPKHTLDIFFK
#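 Enzyme at 10 nM met test compounds for 15 min at room temperature. Substrate addition (50 nM final) began the reaction, which was monitored by fluorescence at 0 and 10 min.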
# * marks the source's active call; other numbers are inactive results; ? = inconclusive; . = no result given; [ ] = another dose, or the depositor's remark. Calls follow the shape of the dose curve; as a rule, active = well fitted curve in the direction sought with a large enough effect; inconclusive = small, poorly fitted or top-dose-only effect, or another doubt; inactive = no such curve, though single readings can be large; an effect the other way counts as inactive or inconclusive. Potency is read from the fitted curve at half-maximal effect.
SMILES,POLI inh,POLB inh,WRN helicase inh,POLH inh,Pol kappa inh
O=C(CSc1ccsc1[N+](=O)[O-])NC1CCCC1,45µM*,?,-6%[11.6 µM],56µM*,-51%
Cc1c(C(=O)O)c(O)cc2c1C(=O)c1c(O)c([C@H]3O[C@H](CO)[C@@H](O)[C@H](O)[C@H]3O)c(O)c(O)c1C2=O,79µM*,.,.,.,3.2µM*
CCOc1ccccc1/C=C\c1nc(O)c([N+](=O)[O-])c(=O)[nH]1,-17%,-10%,-22%[57.1 µM],?,-16%
O=C(COC(=O)c1cn(-c2ccccc2)nc1-c1ccccc1)Nc1ncc(Cl)cc1Cl,?,?,?,35µM*,?
N#Cc1c(-c2ccco2)nc(SCC(=O)Nc2cccc(Cl)c2)[nH]c1=O,?,56µM*,?,?,-16%
COc1ccc(N2Cc3cccc(C(=O)O)c3C2=O)cc1,?,7.1µM*,50µM*,4µM*,?
COc1cccc(C2C(C(=O)Nc3ccccc3)=C(C)Nc3nnnn32)c1OC (stereo unspecified),14%,1%,.,-16%,-2%[60.1 µM]
Clc1ccc(-c2nn3c(-c4cc(-c5ccccc5)n[nH]4)nnc3s2)cc1,-6%,.,.,.,-5%
CC(C)COc1ccc(C(=O)Nc2ccc(S(=O)(=O)Nc3ncccn3)cc2)cc1,2%,13%,.,-18%,2%
N#C/C(=C\c1ccc(-c2cccc(Cl)c2)o1)C(=O)Nc1cccc(C(F)(F)F)c1,89µM*,-20%,.,-1%,-25%
O/N=C(/C[n+]1cccc(Br)c1)c1ccc2ccccc2c1,35%,.,.,.,-5%
O=C1/C(=C/c2ccc(O)c([N+](=O)[O-])c2)SC(=S)N1Cc1ccccc1,32%,-3%,-10%,?,-5%
C#CCOCCOCCOCCNc1nc(N2CCN(C(=O)Cn3cc(CCCN=C(N)N)nn3)CC2)nc(N2CCN(C(=O)[C@H](CCCCN)n3cc(CCCC)nn3)CC2)n1,?,.,3%,-2%,-23%
CN1CCN(S(=O)(=O)c2cccc(C(=O)Nc3sccc3C(N)=O)c2)CC1,45µM*,.,0%[11.6 µM],45µM*,?
OCC1OC([S-])[C@H](O)C(O)C1O.[Au+] (stereo partly specified),.,.,.,.,5µM*
O=C(N/N=C/c1cccc(OC2CSC2)c1)c1ccccc1O,?,45µM*,?,?,-31%
CCOC(=O)c1ccc(N2CCN(c3cc(C)ccc3C)CC2)c(NC(=O)Nc2ccccc2)c1,42%,36%,.,-6%,-4%[60.1 µM]
O=S1(=O)CCOCCCN1Cc1ccc(F)cc1,10%,.,.,.,-1%
COc1ccc(/C=C2\SC(=O)N(CCc3nnc(N)s3)C2=O)cc1,20µM*,?,-28%[57.1 µM],45µM*,?
CC1CCN(c2oc(-c3ccc(OCc4ccccc4Cl)cc3)nc2C#N)CC1,17%,.,.,.,-7%
C#CCOCCOCCOCCNc1nc(N2CCOCC2)nc(N2CCN(C(=O)CCCCCCCCCCNC(=O)[C@H]([C@@H](C)CC)n3cc(CCCCN=C(N)N)nn3)CC2)n1,3%,.,8%,-24%,17%
COC(=O)c1sc(N)c(C(=O)OC)c1COC(=O)CCNS(=O)(=O)c1ccc(C)cc1,89µM*,10%,-12%[57.1 µM],?,-9%
COCc1cc(C)nc2sc(C(=O)Nc3nccs3)c(N)c12,35%,?,-5%,-19%,-8%
Cc1nc2sc3c(c2c(=O)[nH]1)CCC3,47%,8%,1%,-14%,-17%
Fc1ccc(CSc2nnc(-c3ccncc3)o2)cc1,33%,9%,0%[57.1 µM],-14%,0%
SMILES,POLI inh,POLB inh,WRN helicase inh,POLH inh,Pol kappa inh
COc1ccc(NC(=O)c2c(C)oc3ccc(O)c(CN4CCN(Cc5ccccc5)CC4)c23)cc1,-8%,21%,.,-10%,11%
O=C(CSc1ncn[nH]1)N1N=C2/C(=C/c3ccccc3)CCCC2C1c1ccccc1 (stereo unspecified),14%,-26%[57.1 µM],-7%,-16%,-8%[60.1 µM]
CCOC(=O)c1cccc(NC(=O)CSc2ncc3c(n2)-c2ccc(Cl)cc2N(Cc2ccccc2)S3(=O)=O)c1,-2%,11%,.,-18%,-12%
Cc1cccc(CN2CC34C=CC(CC3S2(=O)=O)O4)c1 (stereo unspecified),9%,.,.,.,9%
COc1cc(/C=N/NC(=O)c2ccc(=O)[nH]n2)ccc1O,100µM*,20µM*,-21%,?,?
Cc1cccc(Cn2cnc3c(cnn3C(C)(C)C)c2=O)c1F,0%,.,.,.,2%
CCCc1cc(=O)[nH]c(-n2[nH]c3c(c2=O)CCCC3)n1,16µM*,12%,?,-14%,-17%
N/C(=N\OC(=O)c1ccc(Br)cc1)c1cccc([N+](=O)[O-])c1,?,18µM*,-4%,1%,-9%
CCOC(=O)c1sc2nc3c(SCC(=O)O)cc(C(=O)c4ccccc4O)cn3c(=O)c2c1C,?,3.2µM*,2%[57.1 µM],?,-24%
COc1ccc(OC)c(N=c2ssnc2Cl)c1,?,1%,56µM*,-10%,-10%
CCCCCCCCCCCCCCCC[n+]1ccc(/C=C/c2c(C)[nH]c3ccccc23)cc1,16%,.,.,.,-15%
O=C(N/N=C/C(Br)=C\c1ccccc1)c1ccc2nc[nH]c2c1,?,13µM*,-27%,?,-16%
CN(C)c1ccc(/C=C/N2C=CCc3c2ccc2ccccc32)cc1,?,.,.,.,50µM*
CCOc1ccc(Oc2nc(NCC(C)C)nc(NC(C)(C)C)n2)nn1,14%,1%,.,-14%,-15%
CC(C)C(=O)Nc1cc2c3c(c1)CCC(=O)N3CCC2,35µM*,-1%,-8%,-9%,?
O=C1/C(=C\c2cc(Br)cc(Br)c2O)SC(=S)N1Cc1ccccc1,3.2µM*,35µM*,40µM*,79µM*,-26%
COc1ccc(C(=O)Nc2cccc(-c3cn4ccsc4n3)c2)cc1OC,?,?,.,18%,-4%[60.1 µM]
CCN1CCC(N(Cc2ccc3c(c2)OCO3)C(=O)Nc2cc(Cl)ccc2C(=O)OC)CC1,7%,2%,.,-16%,-2%
O=c1c(O)c(-c2ccc(O)cc2)oc2cc(O)cc(O)c12,79µM*,.,-16%,25µM*,-30%
O=S(=O)(c1cccc(F)c1)N1CCN(c2nc(-c3cccs3)nc3ccccc23)CC1,20%,.,.,.,7%
C/C(=N\Nc1nc(-c2cc(C)ccc2C)cs1)c1cc2ccccc2oc1=O,10%,50µM*,-33%,-4%,-24%
Brc1ccc[n+](CCc2ccccc2)c1,-1%,.,.,.,-4%
O=C(CS(=O)CC(=O)Nc1cnc2ccccc2c1)Nc1ccc(Cl)cc1 (stereo unspecified),?,50µM*,-8%[57.1 µM],?,-29%
Cc1ccc2nc(-c3ccc(NC(=O)CSc4ccccc4)cc3)[nH]c2c1,35µM*,22µM*,-7%[57.1 µM],-11%,-4%[60.1 µM]
COc1ccc(/C=C2\SC(=S)N(CCC(=O)NCCCn3ccnc3)C2=O)cc1,-6%,-1%,2%,-16%,11%
